The text below walks through data of PubChem BioAssay AID1947 (The Scripps Research Institute Molecular Screening Center, 2009).

Among all 300,000 compounds or so, about 990 (0.33%) were called active. The sample holds actives, similar compounds and a random draw of the others, so the mix is not that of the screen.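 Rule for the calls: active = inhibition above the screen mean inhibition plus 3 SD, computed separately per campaign (cut at about 18% in these data); inactive = the rest.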

The assay concerns Fam108B (ABHD17B) serine hydrolase [Mus musculus]. In words: mouse Fam108B serine hydrolase inhibitors, primary screen, counter-screen for RBBP9 inhibitor project, biochemical, fluorescence polarization (AID 1947).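 Note: inhibitors lower polarization as less probe binds the enzyme.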 As to conditions: recombinant Fam108B, FP-Rh probe fluorescence polarization; at 9.51 µM; hits give high values. (In general: The purpose of a counterscreen is to sort out artefacts and off-target activity.)
Usually inhibition stands for the relative decrease from the control value, in per cent. Turning to `CC(=O)Nc1ccc(Oc2ccc3c(c2)C(=O)NC3=O)cc1`, the inhibition was 0.73% (inactive). Then `O=C(N/N=C/c1cc(Cl)cc([N+](=O)[O-])c1O)C(O)(c1ccccc1)c1ccccc1`, with 7.58% (inactive); and `O=[N+]([O-])c1ccc(F)cc1Oc1nc(-c2cccnc2)nc2ccccc12`, with -4.4% (inactive). In the case of `COc1ccc(-c2nc(CS(=O)CC(=O)NCc3ccccn3)c(C)o2)cc1` (centres undefined), the inhibition is 22.4% (active).

For `CN(C)c1ccc(NC(=O)CN2C3CCCC2CC(NC(=O)c2ccccc2)C3)cc1` (centres undefined), the inhibition is -3.02% (inactive). Take `COc1ccc(-c2csc(-c3cccs3)n2)cc1OC`: the inhibition is 3.25% (inactive). The same measure for `O=C(OCC1O[C@@H](OC(=O)c2cc(O)c(O)c(O)c2)[C@@H](OC(=O)c2cc(O)c(O)c(O)c2)[C@@H](OC(=O)c2cc(O)c(O)c(O)c2)[C@@H]1OC(=O)c1cc(O)c(O)c(O)c1)c1cc(O)c(O)c(O)c1` (some centres undefined): 62.1% (active); for `O=C(Nc1ccc2ccccc2c1)Nc1ccc2snnc2c1`: -25.9% (inactive); for `CC(=O)Nc1nc(C)c(-c2csc(Nc3ccc(S(N)(=O)=O)cc3)n2)s1`: -0.24% (inactive).

`O=C(CCCn1c(SCC(=O)c2ccccc2)nc2ccccc2c1=O)NCC1CCCO1` (centres undefined): the inhibition is -0.5% (inactive). Take `COc1cc(Cl)c(C)cc1NC(=O)CSc1nnc(-c2ccco2)n1CC(C)C`: the inhibition is 0.55% (inactive). For the molecule `COCC(C)NC(=O)CSc1nc2nn(-c3ccccc3)c(=O)c-2c2n1CCCCC2` (centres undefined), the inhibition is 0.63% (inactive).

For `O=C(NC1CC1)c1cccc(Br)c1`, the inhibition was -0.72% (inactive). Consider `Fc1ccccc1N=C1Nc2cccc3cccc1c23`, for which the inhibition is 3.49% (inactive). `O=C(O)COc1ccc(-c2nccc(-c3cccs3)n2)cc1`: the inhibition is -4.89% (inactive).

Consider `Cc1ccc(-c2nc3c(cnn3-c3ccccc3)c(=O)o2)cc1`, for which the inhibition is 22.6% (active). Turning to `CCOC(=O)c1sc(=NC(=O)/C=C/c2cccs2)n(C)c1C`, the inhibition is -2.21% (inactive). The same measure for `CC(C)(C)NC(=O)NC(=O)COC(=O)Cc1ccc(Cl)cc1Cl`: -3.17% (inactive); for `COc1ccccc1C1C(C#N)=C(N)Oc2c1c(-c1ccccc1)nn2-c1ccccc1` (centres undefined): 24.5% (active); for `COC(=O)c1ccc(CNC(=O)c2ccc3oc(C(C)C)nc3c2)cc1`: -1.84% (inactive). Take `CCN(CC(=O)NCc1ccc(Cl)cc1)C(=O)CSc1ccccc1`: the inhibition is 1.51% (inactive). `Cc1noc(C)c1S(=O)(=O)N(C)Cc1ccccc1`: the inhibition was -2.49% (inactive). The same measure for `CCCCCCC(=O)Nc1nc(C)c(-c2csc(Nc3cc(Cl)ccc3OC)n2)s1`: 11.8% (inactive). In the case of `CC(N=Cc1nc(-c2ccccc2)oc1O)c1ccccc1` (centres undefined), the inhibition is 4.55% (inactive).
